# About 83,000 compounds went through this panel and 20% of them were active in at least one assay; those are over-represented in the sample as a whole.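 Values shown are percent growth following 48 h exposure of cells in 96-well plates to a single concentration of compound; below 10 was considered active.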 Calls of active or inactive are those of the source.
# System: HCT-116 colon
# Assay: NCI-60 one-dose screen, 48 h (100 = growth as untreated, 0 = no growth, -100 = all killed)
# Conditions: 10 µM unless noted
# Description: Growth inhibition of the HCT-116 human tumor cell line is measured as a screen for anti-cancer activity. Cells are grown in 96 well plates and exposed to the test compound for 48 hours. Compounds are tested at a single concentration, which is 10^-5 M for most compounds. The reported endpoint is percent growth (GI% or GIPRCNT), where numbers from 0 - 100% represent growth inhibition, and numbers from -100% - 0 represent cell death. For example, a value of 40 represents 60% growth inhibition. A value of 0 means no net growth occurred over the course of the experiment. A value of -40 indicates 40% of cells at the beginning of the experiment died by the end of the experiment. A value of -100 means all cells are dead at the end of the experiment.
# NCI-60 Human Tumor Cell Lines Screen was performed using the standard one-dose NCI protocol, which is described in more detail at https://dtp.cancer.gov/discovery_development/nci-60/default.htm.
# Compounds with GIPRCNT values below 10 were considered active. Activity score was based on GIPRCNT using the following formula: […]
# Score is 0 for GIPRCNT values of 100 or above, 50 for GIPRCNT values of 0, and 100 for GIPRCNT values of -100.
row,Structure (SMILES),growth
1,O=Cc1c[nH]c2ccc(-c3csc4ccccc34)cc12,21.2% (inactive)
2,COc1cccc(-c2nn(-c3ccccc3)cc2-c2ccnc(NCCNC(=O)Nc3cccc(C(F)(F)F)c3)c2)c1,10.5% (inactive)
3,Cc1nn(-c2ccccc2)c(Cl)c1/C=C(/NC(=O)c1ccccc1)c1nc2ccccc2[nH]1,86.6% (inactive)
4,Cc1ccc(S(=O)(=O)n2cc(CNc3ccc(N4CCOCC4=O)cc3)c3ccccc32)cc1,76.8% (inactive)
5,Cc1ccc(C2SCC(=O)N2Cc2ccccc2)cc1 (stereo not given),94.2% (inactive)
6,COc1cc(-c2nc(N3CCN(C)CC3)c3ccccc3n2)cc(OC)c1OC,31.9% (inactive)
7,C=C1C(=O)O[C@H]2[C@H]1CC/C(COC(=O)C(=O)c1cn(C)c3ccc(OC)cc13)=C\CC[C@@]1(C)O[C@@H]21,-95.1% (active)
8,Clc1cc(Cl)cc(Nc2ccc3cc(OCCCN4CCOCC4)ccc3n2)c1,19.8% (inactive)
9,O=C(O)CN1C(=O)CCC1=O,115% (inactive)
10,Cc1ccc(C(=O)C2=C(O)C(=O)N(Cc3cccnc3)C2c2ccccc2F)o1 (stereo not given),95.2% (inactive)
11,COc1ccc(C(=NN=C(N)N)c2ccc(OC)cc2)cc1,21.5% (inactive)
12,COc1cc(N2C(=O)c3nccnc3C2=O)cc(OC)c1OC,103% (inactive)
13,CCCCN(CCCC)CC(C)(C)C(O)c1ccc(OC)c2ccccc12 (stereo not given),3.51% (active)
14,COC(=O)[C@]12CC[C@@H](C)[C@H](C)[C@@H]1C1=CC[C@@H]3[C@@]4(C)C(C=O)=C[C@@](C)(COS(C)(=O)=O)[C@@H]4C(=O)C[C@@]3(C)[C@]1(C)CC2,5.35% (active)
15,COCCc1ccc(OCC(O)CNC(C)C)cc1 (stereo not given),101% (inactive)
16,CCCCCCCCCOc1c(OC)cc(C2CC(=O)Nc3c2c(C)nn3-c2nc3ccccc3[nH]2)cc1OC (stereo not given),0.609% (active)
17,COc1ccc(C(=O)COc2ccc(/C=C3\Oc4ccccc4C3=O)cc2)cc1,92.9% (inactive)
18,Cc1nc2ccccc2c(/C=C/c2ccc(Cl)cc2)c1C(=O)/C=C/c1ccc(F)cc1,-70.5% (active)
19,CN1CCN(CC(=O)Nc2nc(-c3cccc(NS(=O)(=O)c4cccc5c(N(C)C)cccc45)c3)cs2)CC1,88.4% (inactive)
20,CCc1c2c(nc3ccc(OC(=O)OCc4ccc(B5OC(C)(C)C(C)(C)O5)cc4)cc13)-c1cc3c(c(=O)n1C2)COC(=O)[C@]3(O)CC,14.5% (inactive)

row,Structure (SMILES),growth
1,COc1ccc(CN2C(=O)C(Cl)=C(Nc3cccc(C(F)(F)F)c3)C2=O)cc1,28.9% (inactive)
2,COc1cc(N=Nc2ccc(N)cc2)c(OC)cc1N=Nc1ccccc1.[Cl][Zn][Cl],101% (inactive)
3,C=C(C)[C@@H]1CC[C@]2(C(=O)NC3CCCCC3)CC[C@]3(C)[C@H](CC[C@@H]4[C@@]5(C)CCC(=O)C(C)(C)[C@@H]5CC[C@]43C)[C@@H]12,76.3% (inactive)
4,C[C@]12CC[C@@H]3c4cc(OC(F)F)c(O)cc4CC[C@H]3[C@@H]1CC[C@@H]2OS(N)(=O)=O,29.8% (inactive)
5,O=c1[nH]nc(-c2ccccc2)c2c(-c3ccccc3)onc12,35.7% (inactive)
6,Cc1cc(NCc2cc(Nc3ccnc4cc(Cl)ccc34)ccc2F)nc(N2CCOCC2)n1,2.23% (active)
7,c1csc(-c2c3ccc(=[N+]4CCCCC4)cc-3oc3cc(N4CCCCC4)ccc23)c1,-97.1% (active)
8,C=CCOC1=CC(=O)c2ccccc2C1=O,8.07% (active)
9,COc1cc(/C=C/C(=O)c2c(C)nc3ccccc3c2C)ccc1OCCCN1CCN(C(=O)c2ccco2)CC1,76.6% (inactive)
10,O=[N+]([O-])c1ccc(N2c3ccncc3Sc3ccncc32)cc1,91.6% (inactive)
11,CCOC(=O)/C=C/c1cc2cc(-c3csc4ccccc34)ccc2[nH]1,60.1% (inactive)
12,COc1ccc(/C=c2\nc3n(-c4ccccc4)c4nc5c6c(sc5c(=N)n4n-3c2=O)CCCC6)cc1,77% (inactive)
13,CN(C)CC1C(=O)O[C@H]2[C@H]1CC/C(COC(=O)c1cc3ccccc3[nH]1)=C\CC[C@@]1(C)O[C@@H]21 (stereo not given in full),-83.3% (active)
14,N#CC1=C(c2ccc(Br)cc2)NC(SCC(=O)c2ccc(Br)cc2)NC1=O (stereo not given),96.5% (inactive)
15,C#Cc1cccc(NC(=O)c2ccc(NC(=O)CCl)cc2)c1,-30.3% [8.25 µM] (active)
16,Fc1ccc(CNc2c3ccccc3nc3ccccc23)cc1F,8.18% (active)
17,CCN(CC)Cc1cccc(C(=O)OC)c1,89.9% (inactive)
18,COC(=O)[C@]12CC[C@@H](C)[C@H](C)[C@@H]1C1=CC[C@@H]3[C@@]4(C)C(C=O)=C[C@@](C)(COC(C)=O)[C@@H]4[C@H](O)C[C@@]3(C)[C@]1(C)CC2,-76.8% (active)
19,CCCCCc1nc2c(c3c1CCCC3)CCCC2,48.8% (inactive)
20,COc1ccc(C2c3ccc4ccccc4c3Oc3nc(C)[nH]c(=O)c32)cc1 (stereo not given),107% (inactive)

# — PubChem BioAssay (NCI)
